Screening results deposited in PubChem BioAssay by Johns Hopkins Ion Channel Center.
KCNQ2 block – inhibitors of rat KCNQ2 potassium channel; hit rate 1.1% among 310,000; O88943; B-score at 10 µM; AID 2156; CHO-K1 KCNQ2, FluxOR thallium flux, 20 min; active compounds read low;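 active = fluorescence ratio B-score at most minus 3 library SDs, with starting brightness B-score within 2 library SDs, cut at about -5.5 in these data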
Target sequence (O88943 whole entry, looked up): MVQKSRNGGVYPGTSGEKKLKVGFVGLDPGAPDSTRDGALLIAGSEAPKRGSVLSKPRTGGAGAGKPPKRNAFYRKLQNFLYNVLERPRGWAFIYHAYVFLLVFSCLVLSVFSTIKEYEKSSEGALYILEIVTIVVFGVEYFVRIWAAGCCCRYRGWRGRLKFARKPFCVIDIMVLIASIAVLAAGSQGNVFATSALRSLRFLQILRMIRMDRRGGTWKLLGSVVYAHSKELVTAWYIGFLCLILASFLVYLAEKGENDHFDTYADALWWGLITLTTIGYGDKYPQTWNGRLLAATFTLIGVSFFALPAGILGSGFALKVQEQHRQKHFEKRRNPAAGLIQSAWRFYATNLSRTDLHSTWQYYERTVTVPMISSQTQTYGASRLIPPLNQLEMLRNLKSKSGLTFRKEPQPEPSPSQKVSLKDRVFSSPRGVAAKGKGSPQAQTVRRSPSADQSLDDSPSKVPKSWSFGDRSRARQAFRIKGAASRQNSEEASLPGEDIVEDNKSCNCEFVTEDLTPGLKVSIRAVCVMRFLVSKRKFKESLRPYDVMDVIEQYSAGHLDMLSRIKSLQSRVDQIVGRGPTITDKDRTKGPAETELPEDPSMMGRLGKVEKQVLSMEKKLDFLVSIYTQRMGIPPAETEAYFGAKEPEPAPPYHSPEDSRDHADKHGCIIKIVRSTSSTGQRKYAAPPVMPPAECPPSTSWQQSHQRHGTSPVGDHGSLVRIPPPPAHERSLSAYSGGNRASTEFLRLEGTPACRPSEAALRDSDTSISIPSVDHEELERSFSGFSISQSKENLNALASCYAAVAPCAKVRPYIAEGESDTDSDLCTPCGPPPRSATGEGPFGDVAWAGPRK
KCNQ2 pot – enhances the rat KCNQ2 potassium channel. O88943. CHO-K1 KCNQ2, FluxOR thallium flux fluorescence; active compounds read high. B-score at 10 µM. hit rate 0.54% among 310,000;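 active = fluorescence ratio B-score at least 3 SD of library B-scores, with initial fluorescence B-score within 3 of them, cut at about 5.3 in these data; same plate scores as AID 2156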;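 note: B-score of peak minus minimum over baseline fluorescence ratio after K+ and Tl+ stimulus; positive B-score means potentiation of KCNQ2 with more thallium influx and brighter signal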
* = called active by the depositor; i = inactive; / = no result shown. Shown are actives, neighbours in structure and some others; about 1.6% of the full set was active somewhere.

SMILES	KCNQ2 block	KCNQ2 pot
c1ccc(-c2nc3c4ccccc4ccn3c2CN2CCCCC2)cc1	-5.6*	-5.6
O=C(N/N=C/c1ccc(O)cc1)c1cccc(N/N=C/c2ccc(O)cc2)c1	i	/
Cc1cnc(NC(=O)c2cccs2)s1	i	0.05
CCC(=Nc1ccccc1O)C1=C(O)CC(c2ccccc2)CC1=O (stereo not given)	i	0.29
COc1ccc(/C=C/C(=O)O)cc1COc1cccc(C)c1	i	0.61
Cc1ccc([N+](=O)[O-])cc1N/C=C1\CCc2ccccc2C1=O	i	/
CCOc1ccccc1NC(=O)C1CCN(S(=O)(=O)c2cccc3cccnc23)CC1	i	/
COCCN(C(=O)COC(=O)CCC1CCCC1)c1c(N)n(Cc2ccccc2)c(=O)[nH]c1=O	i	1.4
CCCn1c(NCc2cccc(OC)c2OC)nc2ccccc21	-5.9*	-5.9
CN(C)CCCNC(=O)c1ccccn1	i	0.35
O=C1N(c2ccccc2)c2ccccc2C1(Cc1ccncc1)Cc1ccncc1	-5.6*	-5.6
CN=C(Nc1cccc(Cl)c1)SC1CC(=O)N(c2ccc(OC)cc2)C1=O (stereo not given)	i	0.87
COc1cc(C)c(C)cc1S(=O)(=O)n1c(C)nc2ccccc21	i	/
CC(CCc1ccc(O)cc1)NCCc1ccc(O)c(O)c1 (stereo not given)	i	0.9
CCc1ccc(O)c(N=Cc2ccccc2O)c1	i	/
O=C(Cc1ccc(Cl)cc1)Nc1ccccc1Sc1ccccc1	i	7.8*
CC(=O)c1cccc(NC(=O)c2ccc(N(Cc3ccccc3)S(C)(=O)=O)cc2)c1	i	1.6
Cc1cccc(C(=O)O/N=C2/CC3CCC2(C)C3(C)C)c1 (stereo not given)	-5.7*	-5.7
COc1cc(O)cc2c1[C@@H]1Oc3c(ccc(O)c3CC=C(C)C)[C@@H]1CO2	-6.5*	-6.5
Cc1ccc(NC(=O)CN(C)C(=O)C2CC(=O)N(Cc3ccccc3)C2)cc1 (stereo not given)	i	/
CCC(C)c1ccccc1OCCCCN1CCCC1 (stereo not given)	i	1.3
CC(C)CNC1=C(C(=S)Nc2ccccc2)C(=O)CC(C)(C)C1	i	/
O=C(NC1CC1)C1=C[C@H](c2csc3ccccc23)C[C@H](OCc2ccc(CO)cc2)O1	i	/
CCOC(=O)C1=C(C)N(c2ccc(OCC)cc2)C(=O)/C1=C\c1ccco1	i	/
CCOc1ccc(NC(=O)C(C)Oc2ccccc2C(=O)Nc2ccc(C)c(Cl)c2)cc1 (stereo not given)	i	/
SMILES	KCNQ2 block	KCNQ2 pot
COc1ccccc1NC(=S)NCCc1ccc(Cl)cc1	-6.2*	-6.2
O=C(NCCCN1CCOCC1)c1ccccc1N1C(=O)[C@@H]2Cc3c([nH]c4ccccc34)C(c3cccc(Cl)c3)N2C1=O (stereo not given in full)	-5.6*	-5.6
CCOC(=O)C1=C(CNCc2ccccc2Cl)NC(=O)NC1c1cccc([N+](=O)[O-])c1 (stereo not given)	-6.3*	-6.3
COc1cc(OC)c(OC)cc1CN1CCN(Cc2cccn2C)CC1	i	/
Cc1cc(C)cc(N(CC(=O)N2CCN(c3ccccc3)CC2)S(=O)(=O)c2c(C)noc2C)c1	-6.5*	-6.5
CCOc1ccc(Nc2nc(N(C)c3ccccc3)nc(N)c2[N+](=O)[O-])cc1	i	0.29
COc1ccccc1OCCNc1cc(N2CCCCC2)ccc1[N+](=O)[O-]	i	/
COc1ccc(N2CC(C(=O)N[C@@H](C)C(=O)NCCc3ccccc3)CC2=O)cc1 (stereo not given in full)	i	1.3
CCN1C(=O)/C(=C\c2ccco2)C(C(=O)OC)=C1C	i	0.9
CC(C)CC1(C(=O)NCCc2c[nH]c3ccccc23)C=CCN1C(=O)c1ccccc1 (stereo not given)	-6.4*	-6.4
CCOC(=O)[C@@H]1[C@H]2COc3ccccc3[C@@H]2N2C(=O)N(c3cccc(F)c3)C(=O)[C@]12C	i	0.05
C[C@@H](CSc1ccccc1)CN1CC[C@H](NC(=O)OCc2ccccc2)CCC1=O	i	/
COc1ccc(S(=O)(=O)NCc2ccco2)cc1NC(=O)c1ccccc1	i	0.37
COc1cc2c(C(=O)N3CCN(C)CC3)c(C)n(-c3ccccc3)c2cc1Br	i	/
COc1ccc(C2(c3ccc(O)cc3O)CC(c3ccccc3Cl)NC(=S)N2)cc1 (stereo not given)	i	6.1*
CCN(CC)c1ccc(C(=O)OCC(=O)Nc2ccccc2-c2ccccc2)cc1	-6.5*	-6.5
COC(=O)C1=C(C)N(Cc2ccccc2)C(=NCc2cc(OC)c(OC)c(OC)c2)N[C@H]1c1cccc(F)c1	i	/
Cc1ccc(-c2nnc(SCC(=O)Nc3ccccc3N3CCOCC3)o2)cc1	i	/
O=C(N/C(=C\c1ccco1)C(=O)N1CCOCC1)c1ccc([N+](=O)[O-])cc1	i	0.26
Cc1cc(C)c(C#N)c(SCC(=O)c2cc(C)n(CCc3ccccc3)c2C)n1	-6.4*	-6.4
Cc1cc(C)c(NC(=O)COC(=O)/C=C/c2cccs2)c(C)c1	i	0.27
O=C(Nc1nnc(CCN2CCCCC2)s1)c1ccccc1Cl	i	1.9
COc1ccc(C(=O)Nc2cccc3ccccc23)cc1	i	/
CCOc1ccccc1NC(=O)COC(=O)C1CC(=O)N(c2c(C)cccc2C)C1 (stereo not given)	i	/
Cc1ccc(Cl)cc1N1CCN(C(=S)NCCc2ccccc2)CC1	-5.8*	-5.8
SMILES	KCNQ2 block	KCNQ2 pot
COc1cc(C(=O)NC(=S)N(CCc2ccccc2)CCc2ccccc2)cc(OC)c1OC	i	18*
CCOC(=O)c1nnc(-c2ccc(C)cc2)nc1Oc1ccc(Cl)cc1Cl	-6*	-6
CCCOc1ccc(-c2nc(N3CCN(C)CC3)c3ccccc3n2)cc1	-6.7*	-6.7
COc1ccc2nc(N=Nc3c(O)ccc4ccccc34)sc2c1	i	8.2*
Cc1ccccc1NC(C)C(=O)N/N=C/c1ccccc1OCc1cccc(Br)c1 (stereo not given)	-8.3*	-8.3
O=S(=O)(Nc1cccc(-n2cnnn2)c1)c1cc(Br)ccc1Br	i	2
CCn1c(SCc2ccccc2Cl)nc2ccccc21	-6.6*	-6.6
Cc1ccc(C(=O)CCS(=O)(=O)c2ccc(F)cc2)cc1	-6.3*	-6.3
CC(C)(C)NC(=O)c1ccc2c(c1)N(CC(=O)N1CCCCC1)C(=O)C(C)(C)O2	i	0.93
NC1=NS(=O)(=O)NC1c1cccc(Cl)c1 (stereo not given)	i	/
CN(C)S(=O)(=O)c1cccc(NC(=O)c2ccc(OC(F)(F)F)cc2)c1	i	2.5
CCC(CC)C(=O)N1c2ccc(F)cc2CCC1C (stereo not given)	i	/
COc1cc(OC)cc(C(=O)N[C@H](C(=O)OCc2cc(=O)oc3cc(C)ccc23)C(C)C)c1	-7.7*	-7.7
CC1(C)SC(=S)N(/N=C/c2ccc(O)cc2)C1N(O)C(=O)Nc1ccc([N+](=O)[O-])cc1 (stereo not given)	-7.5*	-7.5
NC(=O)C1CCN(C(=O)CCC(=O)c2ccc(Br)cc2)CC1	i	0.16
COC(=O)c1c(-c2ccc(F)cc2)csc1NC(=O)C1CCCO1 (stereo not given)	i	0.46
CCn1c(SCC(=O)Nc2ccc(N(C)C)cc2)nnc1-c1ccco1	i	/
Cc1csc(SCC(=O)Nc2ccc(Cl)cn2)n1	i	0.39
O=C(NC1CCCC1)C(c1cccs1)N(CC1CCCO1)C(=O)Cc1cccs1 (stereo not given)	i	0.03
CCOC(=O)c1c(-c2ccc(-c3ccccc3)cc2)csc1NC(=O)CCN1CCOCC1	i	1.2
N#CC(c1cccc(Cl)c1)c1ccc2c(C(F)(F)F)cc(C(F)(F)F)nc2n1 (stereo not given)	i	15*
CC1(C)CC[C@@]23CC[C@]4(C)[C@@](OC2=O)(C3C1)[C@H]1O[C@H]1C1[C@@]2(C)CC[C@H](O)C(C)(C)C2CC[C@]14C (stereo not given in full)	i	0.71
N#Cc1c(Cl)nsc1NN	i	0.6
